Among the data in PubChem BioAssay (NCI) are growth inhibition values, retold here.

Assay [1] can be described thus: NCI Yeast Anticancer Drug Screen. Data for the rad50 strain (AID 155).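 Note: 0% = growth of vehicle-only cultures of the same strain.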 The settings on record: S. cerevisiae rad50 strain growth inhibition; at 50.0 µM; stronger effect = higher value. Summed up:
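DNA repair mutant yeast, compound exposure, growth read-out; inhibition is taken relative to vehicle.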

The nature of assay [2]: NCI Yeast Anticancer Drug Screen. Data for the mec2-1 strain (AID 157). The settings on record: S. cerevisiae mec2-1 strain, at 50.0 µM, stronger effect = higher value. Summed up: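 Growth inhibition is read against vehicle-treated controls after compound exposure of the mec2-1 yeast strain, which is defective in DNA damage repair or cell cycle control.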
Assay [3] is described as follows: NCI Yeast Anticancer Drug Screen. Data for the sgs1 mgt1 strain (AID 161).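 Note: 0% = growth of cultures given vehicle only.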 Particulars: S. cerevisiae sgs1 mgt1 strain, at 50.0 µM, stronger effect = higher value. Put shortly:
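Compounds are added to genetically altered yeast, and growth is compared with cultures given vehicle alone to give percent inhibition.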

Assay [4] in a line: NCI Yeast Anticancer Drug Screen. Data for the cln2 rad14 strain (AID 165).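 Note: 0% = growth equal to vehicle treated cultures.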 The settings on record: S. cerevisiae cln2 rad14 strain, at 50.0 µM, stronger effect = higher value. Put shortly: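 Growth inhibition, relative to vehicle-treated controls, is the read-out. The test organism is a yeast strain with defined genetic alterations, cln2 rad14.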
Assay [5] can be described thus: NCI Yeast Anticancer Drug Screen. Data for the bub3 strain (AID 167). Particulars: S. cerevisiae bub3 mutant strain, at 50.0 µM, stronger effect = higher value. Put shortly: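 In this screen, a yeast mutant lacking normal mitotic checkpoint function is challenged with compound. Relative growth versus vehicle gives the inhibition value.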
Assay [6] in a line: NCI Yeast Anticancer Drug Screen. Data for the mlh1 rad18 strain (AID 175). Particulars: S. cerevisiae mlh1 rad18 strain growth inhibition; at 50.0 µM; stronger effect = higher value. Put shortly:
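Cells of a genetically altered yeast strain, deficient in DNA damage repair, were treated with compound. Their growth was then compared with that of vehicle-treated cultures to give inhibition.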

The panel holds about 79,000 compounds, 15% with a hit somewhere; the sample as a whole holds those more often. A number with no mark means an inactive call. Active and inactive are the calls of the source. Cut-off read from the data, not from the text of the source: active = growth inhibition above about 70%; inactive = the rest.

For the compound `O=C1/C(=C/c2ccc3c(c2)OCO3)SC2C=Nc3ccccc3N12` (stereo unspecified), the growth inhibition in assay [1] was -14%; in assay [2] it was -20.3%; in assay [3] it was 1.2%; in assay [4], -7.45%; in assay [5], 2.5%; in assay [6], -8.65%.
Regarding `CCOC(=O)C(NC(=O)Cc1ccccc1)C(=O)O` (stereo unspecified), the growth inhibition in assay [1] is -18.8%; in assay [2], 15.5%; in assay [3] it was -3.2%; in assay [4], -6.4%; in assay [5], -1.65%; in assay [6], 3.35%.
For `N#CSc1nc[nH]c1C(N)=O`, the growth inhibition in assay [1] is -38.2%; in assay [2], -12.4%; in assay [3] it was 3.45%; in assay [4], -16.6%; in assay [5], -26.3%; in assay [6] it was -4.4%.
On to `C=C1C(=O)O[C@H]2C3OC3(C)CC/C=C(/C(=O)OC)[C@@H](OC(C)=O)[C@H](OC(=O)C3(C)OC3C)[C@H]12` (stereo partly specified), for which the growth inhibition in assay [1] was 12.6%; in assay [2] it was 31.8%; in assay [3], 13.5%; in assay [4] it was 22.4%; in assay [5], 5.55%; in assay [6], 8.85%.
`CC1=C2C(=CC(C)(CO)C2O)C(O)C(C)(O)C12CC2` (stereo unspecified): the growth inhibition was 21.1% in assay [1]; -5.15% in assay [2]; -17.1% in assay [3]; 1.95% in assay [4]; -13.9% in assay [5]; -29.8% in assay [6].
For `CCCCCCOC(=O)/C=C1/OC(=O)c2ccccc21`, the growth inhibition was -12.2% in assay [1]; -15.5% in assay [2]; 2.15% in assay [3]; -60.5% in assay [4]; 11.4% in assay [5]; -16.4% in assay [6].
As to `[N-]=[N+]=NC1OC(=O)C(Cl)=C1N=P(c1ccccc1)(c1ccccc1)c1ccccc1` (stereo unspecified), the growth inhibition was 4.3% in assay [1]; 11.3% in assay [2]; 24.4% in assay [3]; 9.6% in assay [4]; 12.1% in assay [5]; 23% in assay [6].
As to `O=[N+]([O-])c1cccc2cnccc12`, the growth inhibition in assay [1] is -7.25%; in assay [2] it was 22.4%; in assay [3], 3.9%; in assay [4], -21.1%; in assay [5], 5.5%; in assay [6], 17.6%.
For the compound `CC(=O)c1ccccc1NCC(=O)Nn1cnc2ccc(S(=O)(=O)Nc3ccccc3C(C)=O)cc2c1=O`, the growth inhibition in assay [1] was 7.25%; in assay [2], -21.3%; in assay [3], 12.9%; in assay [4], 18.6%; in assay [5], 11.5%; in assay [6] it was 7.6%.
As for `Cc1cc(C)c(/C=C\C(=O)c2ccccc2)c(C)c1`, the growth inhibition in assay [1] was 9.75%; in assay [2], -7.65%; in assay [3] it was -4.3%; in assay [4] it was -37.9%; in assay [5], 6.15%; in assay [6], -15.5%.
With `CCCCOC(=O)c1ccc(OCCCC)cc1`, the growth inhibition in assay [1] was 23.6%; in assay [2] it was 19.6%; in assay [3], 16.6%; in assay [4], 13.2%; in assay [5], 10.5%; in assay [6] it was 17.8%.
On to `COc1ccccc1/C=C(\C#N)C(=O)O`, for which the growth inhibition in assay [1] was 15.9%; in assay [2], -31.3%; in assay [3], -0.75%; in assay [4] it was 8.6%; in assay [5], -6.65%; in assay [6], -17.9%.
As for `CCCOc1ccc(C(=O)C(=O)c2ccccc2)cc1`, the growth inhibition in assay [1] is 13.4%; in assay [2], -0.2%; in assay [3], -3.95%; in assay [4], 0.8%; in assay [5], 11.4%; in assay [6] it was 7%.
As for `NC(=O)/C=C1\NC(=O)CS1`, the growth inhibition in assay [1] is 0.05%; in assay [2], 7.7%; in assay [3], 1%; in assay [4] it was -31.1%; in assay [5] it was -4.55%; in assay [6], 4.2%.
In the case of `CC1(C)OC(C)(C)c2c1nnc(-c1cccc([N+](=O)[O-])c1)[n+]2[O-]`, the growth inhibition in assay [1] was -19.5%; in assay [2], -26.2%; in assay [3] it was 18.6%; in assay [4], 1.3%; in assay [5], 11.6%; in assay [6] it was -3.55%.
As to `COc1ccc(-c2cc(=O)c3cc(O)ccc3o2)c(OC)c1OC`, the growth inhibition in assay [1] was 8%; in assay [2], 16%; in assay [3], 11.4%; in assay [4], -6.95%; in assay [5], -6.5%; in assay [6] it was -10.8%.
`COc1ccc(C(O)c2ncccc2C)cc1OC` (stereo unspecified): the growth inhibition in assay [1] was -0.3%; in assay [2], 31.3%; in assay [3], 20.1%; in assay [4], -9.35%; in assay [5], 24.8%; in assay [6], 22.3%.
For `ClCC(OCc1ccccc1)OCc1ccccc1`, the growth inhibition in assay [1] is -21.6%; in assay [2], 4.8%; in assay [3] it was -4.45%; in assay [4], -36%; in assay [5], 12.4%; in assay [6], 17.1%.
Turning to `Cn1c(=O)c2[nH]c(Cl)nc2n(C)c1=O`, the growth inhibition is 9.6% in assay [1]; -23.6% in assay [2]; 6.7% in assay [3]; -3.8% in assay [4]; -16.6% in assay [5]; -8.55% in assay [6].
`O=S(Cc1ccccc1)c1ccccc1Cn1cccc1` (stereo unspecified): the growth inhibition in assay [1] was -32.8%; in assay [2], -39.6%; in assay [3], -19.6%; in assay [4], -18.6%; in assay [5], 14.2%; in assay [6] it was -9.5%.
For `CC(=O)N(C)C1=C(Sc2ccc([N+](=O)[O-])cc2)C(=O)c2ccccc2C1=O`, the growth inhibition was 97% (active) in assay [1]; 99.5% (active) in assay [2]; 97.5% (active) in assay [3]; 99% (active) in assay [4]; 99.1% (active) in assay [5]; 98.9% (active) in assay [6].
